MCF10A rereplic: A quantitative high throughput screen for small molecules that induce DNA re-replication in MCF 10a normal breast cells | MCF 10A DNA re-replication, Hoechst nuclear intensity, 48 h | Potency, µM (top dose mostly 46.1 µM), inactives show at the highest dose activity, positive = re-replication, usual class: activators | hit rate 2.9% among 350,000 | AID 624296, 2012; also: potency is read from the fitted curve at half-maximal effect; % of control where 0% means no effect; nearly all actives have a fitted effect of over 50% in size
IL-1B inflam inh: qHTS for Inhibitors of Inflammasome Signaling: IL-1-beta AlphaLISA Primary Screen; hit rate 4.7% among 360,000; THP-1 LPS/ATP IL-1B secretion, AlphaLISA, 16 h; active compounds read low; activity change, % at 57.5 µM; in the data active = activity change below about -50%; inconclusive = mostly about -30% to -49%; also: % is scaled to controls: 0 for no effect and ±100 for the full control effect
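THP-1 cells pretreated 1 hr with compounds (up to 57.5 uM final), then stimulated with LPS (250 ng/mL final) plus ATP (1.25 mM final); secreted IL-1B measured by AlphaLISA after 16 hr, decreased signal indicating inhibition.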
BCR signal inh: qHTS Assay to Find Inhibitors of Chronic Active B-Cell Receptor Signaling; ABC-DLBCL IkBa-CBG/CBR reporter, luminescence ratio, 4 h; hit rate 0.05% among 340,000; Potency, µM (doses to about 46.1 µM), without a hit: at the highest dose activity change, negative = inhibition, actives largely listed as inhibitors; active = well fitted inhibition curve with a large enough effect in the signal ratio, with a control signal flat, not every such curve was filed as active; inconclusive = small, poorly fitted or top-dose-only effect, or effect the other way, or a change in a side signal; the % refers to the signal ratio;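 also: potency is read from the fitted curve at half-maximal effect; plate controls were basal doxycycline-induced cells for no effect and cells given 10 µM MG132 for full effect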
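TMD8 human ABC-DLBCL cells with doxycycline-inducible IκBα–green luciferase fusion and unfused red luciferase, in 0.5% FBS medium; compounds up to 46 uM, 4 h at 37C. Green/red luminescence ratio, filter-overlap corrected, fitted to concentration-response curves.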
TDP1 cell CPT: qHTS for Inhibitors of human tyrosyl-DNA phosphodiesterase 1 (TDP1): qHTS in cells in presence of CPT; chicken DT40 Tdp1-/-;hTDP1 cells + 20 nM CPT, ATP luminescence, 48 h; Potency, µM (series often up to 46.2 µM), for inactives: at the highest dose activity change, negative = growth inhibition, hits mostly inhibitors; hit rate 12% among 420,000; AID 686979, 2013; also: potency is read from the fitted curve at half-maximal effect; % is scaled to controls: 0 for no effect and ±100 for the full control effect; nearly all actives have a fitted effect of over 55% in size
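Chicken DT40 Tdp1-/- cells complemented with human TDP1, 400 cells/well, exposed to compounds plus 20 nM camptothecin for at least 48 h at 37 C; viability read as ATP content by CellTiter-Glo luminescence.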
SW480 rerep: A quantitative high throughput screen for small molecules that induce DNA re-replication in SW480 colon adenocarcinoma cells; SW480 DNA re-replication, Hoechst DNA content imaging, 48 h; Potency, µM (titrated, usually from 46.1 µM), inactives show at the highest dose re-replication activation, hits mostly activators; hit rate 1.8% among 340,000; AID 624297, 2012; also: potency is read from the fitted curve at half-maximal effect; % of control where 0% means no effect; nearly all actives have a fitted effect of over 55% in size
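Cells (250 per well) received 23 nL compound or DMSO by pin tool and were kept 48 hr at 37 C, 5% CO2. Nuclei were then stained with Hoechst for 40 min and scanned for DNA content.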
DT40 TDP1 no CPT: qHTS for Inhibitors of human tyrosyl-DNA phosphodiesterase 1 (TDP1): qHTS in cells in absence of CPT. DT40 Tdp1-/- hTDP1 cells, no CPT, ATP luminescence, 48 h. Potency, µM (titrated, usually from 46.2 µM), for inactives: top-dose activity change, negative = growth inhibition, hits mostly inhibitors. hit rate 15% among 420,000. AID 686978, 2013; also: potency is read from the fitted curve at half-maximal effect; % is scaled to controls: 0 for no effect and ±100 for the full control effect; nearly all actives have a fitted effect of over 55% in size
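No-CPT arm: Tdp1-/-;hTDP1 DT40 cells (400/well) plus compounds, incubated ≥48 hr at 37 °C. Readout CellTiter-Glo luminescence.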
* marks the source's active call; other numbers are inactive results; ? = inconclusive; · = not tested or not shown; [ ] = dose if it differs, or a comment. A selection: hits, their analogues and other compounds. The true share with any hit is near 19%. Unless noted, calls follow the shape of the dose curve; as a rule, active = well fitted curve in the direction sought with a large enough effect; inconclusive = small, poorly fitted or top-dose-only effect, or another doubt; inactive = no such curve, though single readings can be large; an effect the other way counts as inactive or inconclusive.

SMILES	MCF10A rereplic	IL-1B inflam inh	BCR signal inh	TDP1 cell CPT	SW480 rerep	DT40 TDP1 no CPT
CCC(CC)C(=O)N(C)c1c(C)nc2c(OCCOc3ccc(F)cc3)cccn12	·	-15	·	21µM*	·	18µM*
Cc1nc(-c2ccccc2)ccc1C(=O)O	?	6	13%	-22%	5%[1.84 µM]	?
Cn1c(=O)c2sccc2n2c(CCC(=O)N3CCN(c4ccccc4)CC3)nnc12	·	·	·	?	·	-29%
O=c1c2c3c(sc2nc2n1CCCCC2)CCC3	3%	7	?	5%	12%	-28%
COc1ccc(S(=O)(=O)N2CCOC23CCN(S(=O)(=O)c2ccccc2)CC3)cc1	6%	11	?	?	7.3µM*	?
Cc1ccc(NC(=O)/C(C#N)=C/c2cc(C)n(-c3ccc(N4CCOCC4)c([N+](=O)[O-])c3)c2C)c(C)c1	-1%	-20	-2%	7.3µM*	-10%	8.2µM*
O=C(NCc1ccco1)Nc1nnc([C@H]2C[C@H](O)[C@@H](CO)O2)s1	·	17	·	-3%	·	-5%
OC1(CN2CCOCC2)C2CN3CCN(C2)CC1(c1ccccc1)C3 (configuration not stated)	?	-14	0%	29µM*	19%	?
O=C(Nc1ccc(OC(=O)c2ccccc2)c(-c2nc3ccccc3s2)c1)c1ccccc1	21µM*	58	-17%	18µM*	?	?
CCCn1ccc2c(OCC(=O)Nc3ccc(NC(C)=O)cc3)cccc2c1=O	0%	-13	?	?	6%	?
Cc1ccc2nc(N3CCN(S(=O)(=O)c4ccc(C)c(Cl)c4)CC3)c(C#N)cc2c1	?	10	24%	21µM*	?	21µM*
COc1cc(/C(C#N)=C/c2cccc3ccccc23)c([N+](=O)[O-])cc1OC	-25%	8	0%	?	-2%	-25%
CC(C)(C)NC(=O)C(c1ccncc1)n1c(-c2ccc(C(F)(F)F)cc2)nc2ccccc21 (configuration not stated)	·	-16	·	?	·	?
O=C(Oc1c(CN2CCOCC2)cc(Cl)c2cccnc12)c1ccc(F)cc1	3.3µM*	36	?	4.6µM*	?	5.2µM*
Cc1cc(NC(=O)CS(=O)(=O)c2ccc(Cl)cc2)no1	-6%	-4	-2%	12%	9%	-10%
Cc1ccc2oc(-c3ccc(Cl)c(NC(=O)c4cc5ccccc5o4)c3)nc2c1	·	·	·	8%	·	-15%
O=C(C1CCN(CCCc2ccccc2)CC1)N(CCc1ccccc1)Cc1ccccc1	10%	?	?	?	?	15µM*
Cc1ccc2[nH]cc(CCNC(=O)c3cccs3)c2c1	?	-75*	-7%	0%	4%	?
O=C(NC1CCCC1)C(c1ccccc1)N(Cc1ccc2c(c1)OCO2)C(=O)Cc1cccs1 (configuration not stated)	?	-24	0%	?	26%	?
Cc1nc(N2CCN(Cc3ccc(Cl)cc3)CC2)c2oc3ccccc3c2n1	?	-63*	2%	23µM*	6%	16µM*
Cc1cc(C)c(C)c(OC(=O)c2sc(Cl)nc2C)c1	?	-104*	?	7.3µM*	?	8.2µM*
Cn1c(=N)n(CC(=O)c2ccc(Cl)c(Cl)c2)c2ccccc21	?	?	?	13µM*	9%	16µM*
Cc1ccc(Nc2nc(N)nc(CN3CCN(Cc4ccc5c(c4)OCO5)CC3)n2)cc1C	5%	-74*	-16%	?	1%	18µM*
C=CCN=C1N[C@@H](c2cccc(C(F)(F)F)c2)C(C(=O)OC)=C(C)N1CC	4%	-25	?	?	-2%	?
Cc1nc(Nc2ccc(Cl)cc2)cc(-c2ccccc2)n1	·	·	·	23µM*	·	-103%
SMILES	MCF10A rereplic	IL-1B inflam inh	BCR signal inh	TDP1 cell CPT	SW480 rerep	DT40 TDP1 no CPT
CCOc1ccc2nc(NCCO)[nH]c2c1	12%	44	-1%	-16%	2%	-23%
CCc1cccc(C)c1NC(=O)COC(=O)CSCc1ccccc1	-5%	1	0%	-3%	-13%	4%
COC(=O)[C@]1(CC(C)C)N[C@H](c2ccc(-c3ccc(C(C)=O)cc3)cc2)[C@@H]2C(=O)N(C)C(=O)[C@@H]21	-9%	17	0%	-22%	-7%	?
Cc1ccc(C(=O)OCC(=O)NCC2COc3ccccc3O2)cc1 (configuration not stated)	-1%	8	-3%	-13%	-1%	-12%
COC(=O)Cc1nnc(SCC(=O)Nc2ccccc2)c2ccccc12	?	-63*	?	18µM*	21%	23µM*
CCC(Cc1c(I)cc(I)c(O)c1I)C(=O)O (configuration not stated)	2%	·	·	?	0%	?
CC(OC(=O)c1cc(=O)[nH]c2ccccc12)C(=O)NCc1ccccc1 (configuration not stated)	-7%	5	0%	2%	3%	-9%

Screening results: PubChem, National Center for Advancing Translational Sciences (NCATS)
